Screening data from PubChem BioAssay.
Rows were chosen to be rich in hits. Some 2.6% of all compounds tested hit in one or more screens of this group.
EWS-Fli block: blocks EWS/Fli oncoprotein-driven transcription | inhibition, % at 12.6 µM | A673 NR0B1-luciferase reporter, viability-normalised | 350,000 tested, 0.67% active | AID 651661;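 active means mean inhibition of at least 50% after viability correction, with every replicate also passing that limit; inconclusive means mean reaches 50% but only one of two replicates passes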;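 further: firefly luciferase signal divided by Alamar Blue viability fluorescence both relative to DMSO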
LGR2 inh: blocks bursicon-induced cAMP signaling via Drosophila LGR2 | HEK293 LGR2, CRE-luciferase, bursicon-stimulated, 4 h | inhibition, % at 9.99 µM | 380,000 tested, 0.35% active;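 active means drop in luminescence signal, shown as inhibition above about 50% in the replicate tests, limit read from the data, passing the limit was not always enough; inconclusive means probably only some replicates passing the limit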;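 further: agonist challenge used bursicon conditioned medium at about half maximal strength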
TROY NFkB inh: inhibitors of TROY-dependent NF-kB signaling; Q293 LMP1-TROYcd NF-kB luciferase reporter, 4 h; inhibition, % at 10 µM; 360,000 tested, 0.98% active;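 active means compounds whose plate-normalised and pattern-corrected inhibition of the luciferase reporter signal at the single screening dose is 50% or more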
TWEAK-Fn14 inh: blocks TWEAK-Fn14 interaction in a reporter cell assay | 360,000 tested, 2% active | inhibition, % at 10 µM | TWEAK-stimulated Fn14 reporter cells, luciferase luminescence, 8 h | AID 1159606; in the data active means inhibition above about 50%
LMP1 NFkB inh: Epstein-Barr LMP1 NF-kappaB reporter inhibition; 350,000 tested, 0.69% active; inhibition, % at 12.5 µM; LMP1-induced NF-kappaB luciferase reporter cells, luminescence; AID 504558; in the data active means inhibition above about 41%; inconclusive means no clear call, values can overlap the other calls
DNA binding: binds DNA displacing acridine orange | salmon sperm DNA acridine orange fluorescence polarization | AC35, µM (highest dose often 68 µM) | 640 tested, 2% active | AID 720586 | shares compounds with EWS-Fli block;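 active means fitted curve reaches a 35% signal fall AC35 below twice the sample's top valid tested dose, actives reach about 48 µM in these data; inactive means the rest, including activity in the rising direction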;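 further: lower polarization ratio signals compound binding to DNA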
A number is an active result; n = inactive; u = inconclusive; x = not tested or not shown.

SMILES	EWS-Fli block	LGR2 inh	TROY NFkB inh	TWEAK-Fn14 inh	LMP1 NFkB inh	DNA binding
O=C(CC(F)(F)F)N1C[C@@H]2[C@H](c3ccccc31)[C@H](CO)N2C(=O)c1cccnc1	n	n	x	x	x	x
C[C@H]1CN([C@@H](C)CO)C(=O)Cc2cc(NC(=O)CCCCCC(=O)Nc3ccccc3N)ccc2O[C@H]1CN(C)Cc1ccc(Oc2ccccc2)cc1	60.1	n	x	x	x	n
C[C@H](CO)N1C[C@H](C)[C@H](CN(C)C(=O)Nc2cccc3ccccc23)OCCCC[C@H](C)Oc2ccc(NS(=O)(=O)c3cn(C)cn3)cc2C1=O	n	n	x	x	x	x
Cc1cc(C(=O)NNC(=O)c2ccc(S(=O)(=O)N(C)C)cc2)c(C)o1	74.5	n	n	n	n	n
COc1ccc(NC(=O)N(C)[C@H]2C[C@H]3c4[nH]c5ccccc5c4CCN3C(=O)[C@H]2CO)cc1	53.2	n	n	n	n	n
CN(C)Cc1c(O)ccc2c1O/C(=C\C=C\c1ccccc1)C2=O	75.2	n	n	n	n	n
CO[C@@H]1CN(C)C(=O)c2ccc(NC(=O)c3ccc(-c4ccccc4)cc3)cc2OC[C@H](C)NC[C@@H]1C	n	n	x	x	x	x
C[C@@H]1CN([C@@H](C)CO)C(=O)c2cc(-c3ccc(C(=O)N(C)C)cc3)cnc2O[C@H]1CN(C)C	n	n	x	x	x	x
C[C@@H]1CN([C@@H](C)CO)C(=O)c2ccccc2-c2ccccc2CO[C@H]1CN(C)S(=O)(=O)c1cccc(F)c1	n	n	x	x	x	x
CCCNC(=O)C[C@H]1CC[C@@H]2[C@H](COc3ccc(NC(=O)c4cccc(F)c4)cc3C(=O)N2C)O1	n	n	x	x	x	x
C[C@H](CO)N1C[C@H](C)[C@@H](CN(C)Cc2ccc(C(=O)Nc3ccccc3N)cc2)Oc2c(NS(=O)(=O)c3ccccc3)cccc2C1=O	n	n	x	x	x	x
COc1ccccc1/C=C1\SC(=S)N(CCC(=O)Nc2cc(C)on2)C1=O	52	n	n	n	n	n
CCc1ccc(/C=C2\SC(=S)N(CCCC(=O)Nc3cc(C)on3)C2=O)cc1	83	n	81	70	n	n
C[C@H]1CN([C@@H](C)CO)C(=O)c2cc(-c3cccc(F)c3)cnc2O[C@H]1CN(C)C(=O)c1ccccn1	n	n	x	x	x	x
COc1ccc(NC(=O)N2CCCCN3[C@@H](CO)[C@H](c4ccc(C5=CCCCC5)cc4)[C@@H]3C2)cc1	71	n	x	x	x	n
CCCNC(=O)N1[C@H](CO)[C@H](c2ccccc2-c2cccc(C)c2)[C@@H]1C#N	n	n	x	x	x	x
O=C(Nc1ccc(F)cc1)N1C[C@@H]2[C@H](c3ccccc31)[C@H](CO)N2C(=O)Cc1ccccc1	n	n	x	x	x	x
Cc1cccc(Cn2c(O)c(N=NC(=S)Nc3ccccc3F)c3ccccc32)c1	n	n	n	n	n	x
CO[C@H]1CN(C)C(=O)c2ccc(NC(=O)c3ccc(-c4ccccc4)cc3)cc2OC[C@H](C)NC[C@H]1C	82.8	n	x	x	x	n
Cc1cc(C(=O)Nc2ccc3c(c2)C(=O)N(C)[C@@H]2CC[C@@H](CC(=O)NCc4ccc(-c5ccccc5)cc4)O[C@H]2CO3)no1	66.1	n	x	x	x	n
COC(=O)C1=C(C)N(Cc2ccccc2C(F)(F)F)C(=NCc2ccc(OC)cc2)NC1c1ccc(C(F)(F)F)cc1 (stereo not drawn)	54.9	n	x	x	x	n
Cc1ccc(SCC(=O)Nc2ccc(N3CCN(c4ccccc4)CC3)c(F)c2)cc1	x	x	n	n	n	x
CN(c1ccc(NC(=O)CCc2c[nH]c3ccccc23)cc1)c1ccccn1	59.4	n	x	x	x	n
CC(C)CC(NC(=O)c1cccs1)c1nnc(SCc2ccc(Cl)c(Cl)c2)n1C (stereo not drawn)	76.3	n	n	n	n	n
CO[C@H]1CN(C)C(=O)c2ccc(NC(=O)c3cc(C)on3)cc2OC[C@H](C)N(C(C)=O)C[C@@H]1C	x	n	x	x	x	x
SMILES	EWS-Fli block	LGR2 inh	TROY NFkB inh	TWEAK-Fn14 inh	LMP1 NFkB inh	DNA binding
C[C@@H]1CN([C@@H](C)CO)C(=O)c2cc(NC(=O)Nc3cccc4ccccc34)ccc2O[C@@H](C)CCCCO[C@H]1CN(C)CC1CC1	n	n	x	x	x	x
C/C(=N\NC(=O)C(c1ccccc1)c1ccccc1)c1ccc(O)cc1	n	n	n	n	n	x
Cc1nn(Cc2ccccc2Cl)c2sc(C(=O)Nc3ccccc3N3CCOCC3)cc12	50.2	n	n	60.6	n	n
COc1ccc(OC)c(/C=C/c2ccc3cccc(O)c3n2)c1	n	n	n	n	n	x
CCOC(=O)c1ccc(NC(=S)Nc2ccc(C)cc2)cc1	n	x	n	n	n	x
O=C(O)[C@@H]1[C@@H](CO)[C@@H]2Cn3c(ccc(-c4ccccc4)c3=O)[C@@H]2N1Cc1ccccc1F	n	n	x	x	x	x
CC(C)NC(=O)N(C)C[C@@H]1Oc2cc(C#Cc3ccc(F)cc3)ccc2S(=O)(=O)N([C@H](C)CO)C[C@H]1C	56	n	x	x	x	n
COc1ccc2cc(C(N)=O)/c(=N\NC(=O)c3ccccc3)oc2c1	70.9	u	58.2	89.2	45.8	n
O=C(NCc1ccc(F)cc1)N1[C@H]2CC[C@@H]1C=C(c1ccc(F)cc1OCc1ccccc1)C2	54	n	n	n	n	n
CCOc1ccc(N=C2C(=O)Nc3ccc(C)c(Br)c32)cc1	52.1	n	n	n	n	n
COC(=O)C[C@@H]1CC[C@@H]2[C@H](COc3ccc(NC(=O)c4ccc(C(F)(F)F)cc4)cc3C(=O)N2C)O1	77.6	n	x	x	x	n
OC[C@H]1[C@@H](c2ccc(C#CC3CCCC3)cc2)[C@@H]2CN(CCC(F)(F)F)CCCCN12	51.6	n	x	x	x	n
CCCCC[C@H](C)N1C[C@H](COCc2ccccc2)Oc2cc(N3CC[C@@H](N(C)C)C3)ccc2S1(=O)=O	59.5	n	n	n	x	n
CCc1ccc(/C=C2\SC(=S)N(CCC(=O)Nc3cc(C)on3)C2=O)cc1	63	n	53	70	n	n
O=C(NCc1ccccc1)[C@@H]1CCCN1C(=O)[C@H]1CCCN1C(=O)C1CCCCC1	n	n	x	x	x	x
CO[C@H]1CN(C)C(=O)c2cc(NC(=O)c3ccc(Oc4ccccc4)cc3)ccc2OC[C@H](C)NC[C@@H]1C	57.9	n	x	x	x	n
CCCCCCCCCCCCCCCCCCNc1ccn(C2OC(COP(=O)(O)OCC3OC(n4cc(F)c(=O)[nH]c4=O)CC3O)C(O)C2O)c(=O)n1 (stereo not drawn)	60.7	x	n	n	n	n
C[C@@H]1CN([C@H](C)CO)C(=O)c2cc(NC(=O)Nc3cccc4ccccc34)ccc2O[C@H]1CN(C)C(=O)Nc1ccc2c(c1)OCO2	n	n	x	x	x	x
CCc1ccc(/C=C2\SC(=S)N(CCCC(=O)NC3=NCCS3)C2=O)cc1	77	n	77	92	46	n
CCCNC(=O)N1C[C@@H](O)COC[C@H]2O[C@@H](CC(=O)N[C@H]3CCN(Cc4ccccc4)C3)CC[C@@H]21	n	n	x	x	x	x
Cc1sc(NC(=O)CSc2nnc(COc3ccccc3)n2C)c(C#N)c1C	x	x	n	n	n	x
